# Data as given in PubChem BioAssay AID1259389 (Center for Chemical Genomics, University of Michigan, 2018).
# Among all 100,000 compounds or so, about 620 (0.62%) were called active. Many of the other results were omitted from the sample, so actives are more common in it than they were. A number with no mark means an inactive call. Rule for the calls: active = z-score of 3 or more in at least 2 runs; inactive = the rest.
# Experiment: TAR RNA-Tat peptide displacers, HIV-1, primary screen, biochemical, FRET, FAM/TAMRA-labeled Tat (AID 1259389)
# Conditions: HIV-1 TAR RNA, Tat peptide displacement FRET; active compounds read high
row,SMILES,z-score
1,O=C(Cn1c(=O)sc2ccccc21)NCCC1=CCCCC1,0.76
2,CCc1nc2nc(CSc3nc4ccc(NC(=O)c5ccco5)cc4s3)cc(=O)n2[nH]1,4.94 (active)
3,Cc1cc(NS(=O)(=O)c2ccc(-n3cccn3)cc2)ccc1Br,0.31
4,CCOc1ccc(/C=C/c2nc(C#N)c(N3CCNCC3)o2)cc1,0.65
5,COc1ccc(N2C(=O)C3CCCN3C2c2cccc(OC)c2)cc1 (stereo not drawn),-0.15
6,CCOC(=O)C1=C(C)NC2=C(C(=O)C(C(=O)OC)C(C)C2)C1c1ccc(C)s1 (stereo not drawn),1.89
7,Cc1nc(S(=O)(=O)Nc2ccc(C(C)C)cc2)cn1C,1.64
8,Cc1cccc(C(=O)OCc2cc(=O)n3nc(C)sc3n2)c1,-0.36
9,CCCCn1c(=O)[nH]c(=O)c2sc(N)nc21,0.78
10,CCc1c(CN2CCN(Cc3ccccc3)CC2)csc1C,1.69
11,COC(=O)c1ccc2c(=O)n3nc(Nc4ccc(F)c(F)c4)sc3nc2c1,-0.18
12,Cc1nc2nc(N3C(=O)CCC3=O)[nH]n2c(=O)c1C,0.34
13,Cc1nn(C)c(C)c1CNS(=O)(=O)c1ccc2c(c1)oc(=O)n2C,0.45
14,CCCC(=O)Nc1ccc2nc(SCc3cc(=O)n4nc(C)sc4n3)sc2c1,0.47
15,COc1cccc(OCc2cc(=O)n3nc(C)sc3n2)c1,-0.36
16,O=C(NC1CCCC1)c1ccc2c(=O)[nH]c3c(C(=O)NCC4CCCO4)sc(=S)n3c2c1 (stereo not drawn),9.34
17,O=C(CSc1ccc(-c2cccs2)nn1)Nc1ccc(Br)cc1,2.14
18,Cc1c(C(=O)N2CCOCC2)oc2c1-c1nn(CC(=O)NC3CCCc4ccccc43)cc1CC2 (stereo not drawn),3.05
19,CCN1CCN(c2ncnc3sc(C(=O)N4CCC(N5CCCCC5)CC4)c(C)c23)CC1,1.72
20,CCOc1cccc2c1N[C@@H](c1ccc(C(=O)O)cc1)[C@H]1CC=C[C@@H]21,21.4 (active)
21,O=C(c1cc(-c2ccccc2)n[nH]1)N1CCn2c1nc1ccccc12,0.42
22,CCN(CC)C(=O)CCc1nc(CN2CCN(S(=O)(=O)c3cccs3)CC2)no1,-6.66
23,O=C(c1ccccc1)c1ccc2nc(NCCCO)c3nncn3c2c1,-1.78
24,Cc1nn2c(=O)cc(CSc3nnc(COc4ccccc4C)n3C)nc2s1,-1.46
25,C=CCc1ccccc1OCc1cc(=O)n2nc(-c3ccc(OC)cc3)sc2n1,-1.28

row,SMILES,z-score
1,COc1cccc(C2CC(=O)N3CN(c4ccc(Br)cc4)CSC3=C2C#N)c1 (stereo not drawn),-2.72
2,O=C(Nc1nc2nc(-c3ccccc3)cc(=O)n2[nH]1)C1CC1,2.82
3,CC(C)NC(=O)NCCn1cnc2cc(C(=O)N(C)C)ccc21,-0.27
4,Cc1cc(=O)oc2c1c(C)nn2-c1cccc(Br)c1,2.1
5,COc1ccc(-c2nn3c(-c4ccccc4)nnc3s2)cc1OC,21 (active)
6,O=C(Nc1nccs1)c1cc(-c2ccc(Cl)cc2)on1,15.3
7,CCCCN(C)S(=O)(=O)c1cc(-c2cc(C)no2)ccc1CC,2.74
8,COc1ccc(C2CC(=O)C3=C(C2)Nc2ccccc2NC3c2cccc(Cl)c2)cc1 (stereo not drawn),-1.58
9,O=C1c2ccccc2C(Nc2ccc(F)cc2F)N1c1ccccn1 (stereo not drawn),2.34
10,COC(=O)c1ccc(C2C(C(=O)OC3CCCC3)=C(C)NC3=C2C(=O)CCC3)cc1 (stereo not drawn),2.05
11,CCN(c1cccc(C)c1)c1c(-c2ccc(C)c(C)c2)c(=O)c1=O,1.19
12,COC(=O)C(=O)c1c(-c2ccc(Br)cc2)[nH]c2ccccc12,1.05
13,CCOc1ccc(C2CC(=O)N3CN(c4ccc(OC)cc4OC)CSC3=C2C#N)cc1OC (stereo not drawn),-4.55
14,CC1CCCC(NC(=O)C2(C)Cn3c(cc4occc43)C(=O)N2Cc2ccc3c(c2)OCO3)C1C (stereo not drawn),6.96 (active)
15,CN(C)CCCNc1oc(-c2ccc(S(=O)(=O)N3CCc4ccccc4C3)cc2)nc1C#N,11.4 (active)
16,Cc1[nH]c2ccccc2c1C(=O)C(=O)N(C)c1ccccc1,-0.5
17,CSc1cccc(NC(=O)CSc2nnc(C)n3c2cc2oc(C)cc23)c1,0.7
18,COC(=O)c1cc2n(n1)CC(C)(C(=O)NC1CCC(C)CC1)N(CCc1cccs1)C2=O (stereo not drawn),0.65
19,Cc1ccc2cc(-c3noc(CCC(N)=O)n3)c(=O)[nH]c2c1,6.88 (active)
20,O=C(CSc1ccc(-c2ccccn2)nn1)Nc1ccccc1,2.09
21,CCOC(=O)c1[nH]c(C)c(C(=O)NC2CCCC(C)C2C)c1C (stereo not drawn),0.78
22,CCN(CC)c1nc2c(S(=O)(=O)c3ccc(Cl)cc3)nnn2c2ccsc12,-1.01
23,CC(C)CNc1oc(-c2ccc(S(=O)(=O)N3CCc4ccccc4C3)cc2)nc1C#N,0.36
24,O=c1c(N2CCN(C/C=C/c3ccccc3)CC2)csc2ccc(Cl)cc12,-2.75
25,CCNC(=O)C1=CC(c2cccs2)=NS(=O)(=O)N1C,1.38

row,SMILES,z-score
1,CSc1nnc(-c2nonc2NC(C)=O)n1C,0.81
2,O=C(C1CCN(S(=O)(=O)c2ccc3[nH]c(=O)ccc3c2)CC1)N1CCCC1,0.85
3,O=C1c2ccccc2S(=O)(=O)N1Cc1nnnn1-c1ccccc1,2.08
4,COCCNc1c(-c2ccc(Cl)cc2)c(=O)c1=O,0.52
5,O=c1ccc2cc(S(=O)(=O)N3CCN(C4CCCCC4)CC3)ccc2[nH]1,18.9 (active)
6,Cc1ccc(-c2ncnc3c(C#N)c4ccccn4c23)cc1,2.39
7,O=C(Nc1ccccc1Br)c1cnn(-c2ccccc2)c1-n1cccc1,1.05
8,Cc1nc2ccccc2n1CCNS(=O)(=O)c1ccc2c(c1)oc(=O)n2C,3.26 (active)
9,COc1cccc(Nc2nc(-c3cc(OC)ccc3OC)no2)c1,1.24
10,CCOCc1nc(N2CCOCC2)sc1C(=O)NCc1ccco1,1.59
11,CCCNS(=O)(=O)c1ccc2c(c1)CC(C)N2C(=O)C1CC1 (stereo not drawn),0.52
12,COc1cc(Br)c(CCn2c(=O)[nH]c(=O)c3sc(N)nc32)cc1OC,28.5 (active)
13,CCNc1nc(NCCN(C)C)nc2c1cnn2C,1.49
14,O=c1[nH]c(-c2cccc(Cl)c2)nc2c1Cc1cc(F)ccc1O2,1.31
15,CCOC(=O)c1noc2nc(C)nc(Nc3ccccc3)c12,0.17
16,COc1ccccc1C1Nc2ccc(C(=O)O)cc2C2C3CCC(C3)C12 (stereo not drawn),8.02
17,Cc1ccc(-c2nc(CSCC(=O)NC3CC3)no2)cc1,0.42
18,Cn1c(=O)oc2cc(S(=O)(=O)N3CCC(C(=O)NCCC4=CCCCC4)CC3)ccc21,-0.51
19,Cc1cc2c3c([nH]c2cc1S(=O)(=O)Nc1ccccc1F)CC(C)(C)CC3=O,0.08
20,Cn1c(=O)oc2cc(S(=O)(=O)CCC(=O)Nc3cccc(F)c3)ccc21,0.47
21,O=C(NCc1cccnc1)c1ccc(CN2CC(=O)N3CCCC3C2=O)cc1 (stereo not drawn),1.95
22,Cc1nn(C)c(C)c1CNC(=O)Cn1c(-c2cccs2)cc2cc(Cl)ccc21,0.84
23,CCC(C)NC(=O)c1ccc2c(=O)n(C)c3n[nH]c(=O)n3c2c1 (stereo not drawn),-1.23
24,Cc1ccc(S(=O)(=O)Nc2ccc3[nH]c(=O)oc3c2)cc1C,0.9
25,CNC(=O)c1c(NC(=O)CCSc2ccccc2)sc2c1CCC2,0.4

row,SMILES,z-score
1,Cc1ccc2nc(Nc3ncc4c(n3)CC(C)(C)CC4=O)nc(C)c2c1,1.31
2,CCCS(=O)(=O)Nc1cccc(-c2cn3ccsc3n2)c1,15.9 (active)
3,C[C@@H]1O[C@@H](O[C@H]2[C@@H](Oc3cc(O)c4c(c3)O[C@H](c3ccc(O)cc3)CC4=O)O[C@H](CO)[C@@H](O)[C@@H]2O)[C@H](O)[C@H](O)[C@H]1O,2.09
4,Cc1n[nH]c(C)c1Nc1nc(-c2ccc(O)c(O)c2)cs1,28.7 (active)
5,Nc1ccc(-c2cc(=O)n3[nH]cnc3n2)cc1,10.6 (active)
6,O=C(CSCc1cnn(-c2ccccc2)c1-n1cccc1)Nc1ccccc1F,1.3
7,COc1cccc(-c2nc(-c3cc4cc(C)ccc4[nH]c3=O)no2)c1,0.22
8,Cc1cc2c(cc3c(=O)n(CC(=O)NC4CCCC(C)C4C)ncn32)s1 (stereo not drawn),-0.21
9,CCNc1nc(Nc2ccc(Cl)cc2C)c2cnn(C)c2n1,0.26
10,O=C(O)c1[nH]c2ccccc2c1-n1cccc1,13.1 (active)
11,CCOC(=O)C1CCN(C2C(=O)c3ccccc3N2C(C)=O)CC1 (stereo not drawn),1.39
12,O=C1c2ccc(O)cc2O[C@H](c2cc(O)c(O)c(O)c2)[C@H]1O,9.31 (active)
13,Oc1ccc(C2Nc3cccc4cccc(c34)N2)cc1,4.86 (active)
14,O=S(=O)(c1ccc(C2Nc3ccc(Cl)cc3C3C=CCC32)cc1)N1CCOCC1 (stereo not drawn),-2.45
15,Cc1cc(=O)oc2c1c(C)nn2-c1ccc(Cl)cc1,6 (active)
16,CN(C)CCCNc1cc(N2CCN(c3ccccc3F)CC2)c2noc3c2c1C(=O)c1ccccc1-3,5.01 (active)
17,O=C(OCc1cc(=O)n2nc(C3CCCCC3)sc2n1)c1ccccc1,0.63
18,C=C(C)COc1ccc2oc(C)c(C(=O)OCC)c2c1,0.55
19,O=C1C(=O)N(CCCN2CCOCC2)C(c2ccc(F)cc2)/C1=C(\O)c1ccc(F)cc1 (stereo not drawn),-0.23
20,O=C1CCCC2=C1C(c1cccs1)N(C(=O)CCC(=O)N1CCOCC1)c1ccccc1N2 (stereo not drawn),0.78
21,Cc1cccc(Nc2nc(-c3ccccc3)cs2)n1,1.14
22,Cc1nc2c3cccnc3nn2c(C)c1CCC(=O)NC1CCCCC1,0.03
23,CC1CCC(NC(=O)C2(C)Cn3c(cc4occc43)C(=O)N2c2ccc(Cl)cc2)CC1 (stereo not drawn),5.26 (active)
